Experiment in all cases: NCI-60 one-dose screen, 48 h (100 = growth as untreated, 0 = no growth, -100 = all killed)
Common to all, as to conditions: 10 µM unless noted

The subject of assay [1] is SK-MEL-2 melanoma.
The test system of assay [2] is SN12C renal.
Assay [3] has as its system UO-31 renal.
Assay [4] deals with ACHN renal.
Assay [5] relates to CAKI-1 renal.
Assay [6] deals with A498 renal.
For assay [7], the system named is CCRF-CEM leukemia.
Assay [8] concerns MOLT-4 leukemia.
In assay [9] the test system is SR leukemia.
In assay [10] the test system is RPMI-8226 leukemia.
The test system of assay [11] is OVCAR-5 ovarian.
The subject of assay [12] is OVCAR-4 ovarian.
For assay [13], the system named is SK-OV-3 ovarian.
Assay [14] has as its system IGROV1 ovarian.
Assay [15] relates to OVCAR-3 ovarian.
Assay [16] deals with NCI/ADR-RES ovarian.
The test system of assay [17] is OVCAR-8 ovarian.
In assay [18] the test system is HS 578T breast.
Assay [19] concerns TK-10 renal.
In assay [20] the test system is EKVX NSCLC.

“And” between values parts separate entries of the source, which are not always exact repeats. Equal values may be shown once. This is part of a sample that, as a whole, favours compounds with a hit. Of some 83,000 tested, about 20% had one in any assay.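 Testing used 96-well plates and a 48-hour single-concentration exposure. Example: -40 means 40% of the starting cells died.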 Values without a mark were called inactive. The source made the active and inactive calls. Rule for the calls: active = growth percent below 10; inactive = the rest.

Consider eight compounds from PubChem BioAssay (NCI).

In the case of `CC(C)(C)c1ccc(O)c(C2CCCCC2)c1`, the growth was 89% in assay [1]; 97.5% in assay [2]; 104% in assay [3]; 103% in [4]; 116% in assay [5]; 107% in assay [6]. The growth in assay [7] was 47.9%; in assay [8], -31.9% (active); in [9], 84.9%; in assay [10], 83%; in assay [11] it was 101%; in assay [12], 101%. Besides, the growth in [13] was 109%; in [14], 137%; in assay [15], 110%; in assay [16] it was 117%.
In the case of `Oc1ccc(/C=N/NC(=S)Nc2ccccc2)nc1`, the growth in assay [1] is 11.8%; in assay [2], 20.2%; in assay [3], -2.11% (active); in [4], 12.3%; in [5] it was 7.96% (active); in assay [7], 6.28% (active). In addition, the growth in assay [8] is -35.2% (active); in [9], -22.7% (active); in [10], 6.99% (active); in [17], 15.2%; in assay [13], 18.9%; in assay [14], 23.2%. The figures for the growth in assay [15], in [18] and in assay [16] were 20%, 88.5% and 3.65% (active), respectively.
On to `O=C(O)C1C2CC3C(OC(=O)C31)C2Br` (stereo not drawn), for which the growth in assay [1] was 95.8% and 105%; in assay [2], 95.2% and 103%; in assay [19], 88.7% and 100%; in [4], 96% and 100%; in assay [5], 102% and 101%; in assay [6], 103% and 64.4%. The growth in [7] is 89.3% and 107%; in assay [9], 97.3% and 101%; in assay [17], 97.8% and 100%; in [11] it was 103% and 100%; in [12], 114% and 89.8%; in [13] it was 95.8% and 105%. For the same compound, the growth was 103% and 114% in assay [14]; 110% and 106% in [15]; 93.4% and 95.7% in assay [18]; 103% and 100% in assay [16].
On to `C[n+]1c(/C=C/c2ccc([N+](=O)[O-])cc2)ccc2ccccc21`, for which the growth is 62.8% in [20]; 102% in assay [2]; 63.3% in assay [3]; 112% in assay [19]; 116% in [4]; 81.3% in [5]. For the same compound, the growth in assay [6] was 92.4%; in assay [7] it was 112%; in [8] it was 90.7%; in [9] it was 82.7%; in assay [10], 102%; in [17], 91.3%. Also, the growth in assay [11] was 112%; in assay [12] it was 105%; in [13], 109%; in assay [14] it was 104%; in assay [15], 99.5%; in assay [18] it was 99.7%. In [16], the growth is 102%.
For the compound `Cc1c2ccccc2c(C)c2c1ccc1ccccc12`, the growth in [1] was 98.6%; in assay [2], 94.3%; in assay [3], 80.3%; in assay [4] it was 97.2%; in assay [5] it was 89%; in [6], 81.1%. For the same compound, the growth was 88.9% in [7]; 71.1% in assay [8]; 63.8% in assay [9]; 98.8% in [17]; 95.6% in assay [11]; 89.9% in assay [12]. In addition, the growth was 99.4% in assay [13]; 81% in assay [14]; 105% in [15]; 98% in assay [18]; 106% in assay [16].
With `C/C=C1\SC(=S)NC1=O`, the growth in [1] is 111%; in [2], 101%; in assay [3], 91.6%; in assay [19] it was 98.4%; in [4] it was 106%; in assay [5], 99.3%. The growth was 108% in assay [6]; 101% in [9]; 101% in assay [10]; 103% in assay [17]; 94.9% in assay [11]; 101% in [12]. Also, the growth in [13] was 92.4%; in [14] it was 105%; in [15] it was 111%; in [18] it was 104%; in assay [16], 107%.
With `CCCCCCCCCCCCCCCC[N+](C)(CCO)Cc1cnc[nH]1` (stereo not drawn), the growth in assay [1] is -78.5% (active); in assay [2] it was -4.78% (active); in assay [3], 27.6%; in assay [19], -35.1% (active); in assay [4] it was 3.11% (active); in assay [5], 40.9%. Further, the growth in assay [6] is -5.4% (active); in assay [8], -77.2% (active); in [10] it was -58.3% (active); in [11] it was -13.7% (active); in assay [12], -1.06% (active); in [13] it was -21% (active). The growth in assay [14] is -54.5% (active); in assay [15], -36.9% (active); in assay [18], -19.4% (active); in [16] it was 94.5%.
On to `COc1ccccc1OC(=O)Oc1ccccc1OC`, for which the growth in assay [1] is 115% and 91.6%; in assay [2], 105% and 95.8%; in assay [3], 78.2% and 93.9%; in assay [4], 108% and 104%; in assay [5], 97.9%; in assay [6], 108% and 103%. Besides, the growth in assay [7] is 101% and 83.6%; in [8], 93.9% and 92%; in assay [9] it was 103% and 101%; in assay [10] it was 105% and 72.9%; in assay [17], 103% and 112%; in [12], 114% and 99%. The growth in assay [13] was 112%; in assay [14] it was 105% and 97.2%; in [15] it was 119% and 96.3%; in assay [18], 92.4% and 102%; in [16], 114% and 95.8%.
